Compounds with a hit are over-represented: about 2.5% of the library has one in this group of screens.
rRNA inh HTS – reduced GFP signal of wild-type E. coli, primary screen, bacterial rRNA inhibitor project, GFP/RFP fluorescence, OD600, single point. 350,000 tested, 1.6% active. GFP signal change (wild-type ribosome), % (concentration not given with the values). E. coli WT GFP vs humanized-ribosome RFP mutants, 24 h; stronger effect = lower value; DMSO median 0, no signal -100. AID 720706, 2013;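 active means significant combined selectivity score with lowered wild-type GFP, culture density cut under 30%, mutant RFP and density less affected; inactive means any of these conditions unmet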
NSD2 HMT inh – NSD2 histone methyltransferase inhibitors, primary screen, biochemical, AlphaScreen, single concentration, set 2. NSD2 peptide methylation, 120 min. inhibition, % at 12.5 µM. 310,000 tested, 0.54% active. AID 743445, 2014; in the data active means inhibition above about 50%
RAD52 inh – RAD52 DNA annealing inhibitors, primary screen, biochemical, FRET, single point, set 2 | DNA repair protein RAD52 homolog (Homo sapiens), P43351 | AID 651710, 2012 | 360,000 tested, 0.46% active | inhibition, % at 18.7 µM | recombinant RAD52 DNA annealing, FRET fluorescence;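 active means every replicate showing at least 50% inhibition; inconclusive means mean inhibition at least 50% but not in every replicate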
Target sequence (P43351 whole entry, looked up): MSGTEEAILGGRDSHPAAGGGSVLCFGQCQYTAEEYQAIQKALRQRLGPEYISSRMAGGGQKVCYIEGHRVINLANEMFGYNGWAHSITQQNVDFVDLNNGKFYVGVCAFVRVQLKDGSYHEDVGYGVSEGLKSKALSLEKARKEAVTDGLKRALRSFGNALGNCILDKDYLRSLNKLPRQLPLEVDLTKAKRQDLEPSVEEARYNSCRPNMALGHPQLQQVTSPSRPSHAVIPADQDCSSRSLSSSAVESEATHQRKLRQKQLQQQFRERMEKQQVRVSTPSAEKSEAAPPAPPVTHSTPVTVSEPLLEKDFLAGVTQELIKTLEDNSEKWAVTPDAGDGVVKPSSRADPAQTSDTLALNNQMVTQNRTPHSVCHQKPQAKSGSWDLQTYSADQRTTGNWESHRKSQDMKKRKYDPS
AF4-AF9 inh – inhibitors of AF4 peptide binding to AF9, primary screen, biochemical, AlphaScreen, biotin-AF4 peptide, FLAG-AF9, single point; inhibition, % at 10 µM; 350,000 tested, 0.47% active; AID 651704, 2012;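 active means every replicate reaching a set inhibition limit, whatever the replicate mean, cut at about 25% in these data; inconclusive means mean inhibition reaches that limit but some replicates miss it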
Casp6 inh – human caspase-6 inhibitors, primary screen, biochemical, VEID-R110 fluorescence, single point, set 2. P55212. purified caspase-6, Z-VEID-R110 cleavage fluorescence. inhibition, % at 12.5 µM. 350,000 tested, 0.53% active;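 active means mean inhibition across replicates at least about 35%, with every replicate also reaching that limit, limit read from the data; inconclusive means only one of the two criteria met; inactive means neither criterion met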
Target sequence (P55212 24-179 limits assumed): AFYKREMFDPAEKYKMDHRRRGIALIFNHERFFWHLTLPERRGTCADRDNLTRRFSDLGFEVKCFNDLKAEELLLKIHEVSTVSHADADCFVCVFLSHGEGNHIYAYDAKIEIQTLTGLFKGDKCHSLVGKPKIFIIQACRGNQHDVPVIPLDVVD
Target sequence (P55212 194-293 limits assumed): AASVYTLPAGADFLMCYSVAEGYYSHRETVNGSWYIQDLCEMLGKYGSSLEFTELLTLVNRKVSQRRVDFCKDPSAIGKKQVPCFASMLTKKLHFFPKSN
Large screens that a line does not name were inactive.

CN(CC(=O)Nc1cccc(F)c1)C(=O)CN1c2cccc3cccc(c23)S1(=O)=O	rRNA inh HTS -40
CCCNC(=O)N[C@@H]1CC[C@@H](CC(=O)NC2CCC2)O[C@H]1CO	none (no result: NSD2 HMT inh, RAD52 inh, AF4-AF9 inh, Casp6 inh)
CNC(=O)C[C@H]1CC[C@@H]2[C@H](COc3ccc(NC(=O)c4cccc(F)c4)cc3C(=O)N2C)O1	none (no result: NSD2 HMT inh)
CCOc1ccc(N(CC(=O)Nc2cc(Cl)ccc2C)S(C)(=O)=O)cc1	Casp6 inh 56.6
CCCC(=O)Nc1nc2c(OC)ccc(OC)c2s1	none (no result: NSD2 HMT inh)
COc1cccc(/C=C2\SC(=S)N(CC3CCCO3)C2=O)c1 (centres undefined)	AF4-AF9 inh 32
O=C(O)CCCN1C(=O)/C(=C\c2ccc(-c3nc4ccccc4s3)o2)SC1=S	Casp6 inh 43
COc1ccc2[nH]cc(CCNC(=O)Nc3ccccc3)c2c1	none
C=CCC(NCc1ccccc1)c1ccc(Cl)cc1 (centres undefined)	Casp6 inh 53.9 (no result: rRNA inh HTS)
O=C(Nc1ccc(C(=O)O)cc1)/C(=C\C=C\c1ccccc1)NC(=O)c1ccccc1Br	rRNA inh HTS -16
O=C1C(NS(=O)(=O)c2ccccc2)=C(N2CCN(c3ccc(F)cc3)CC2)C(=O)c2ccccc21	AF4-AF9 inh 64.3
CCCN1C(=O)c2ccc(C(=O)Nc3ccccc3C(=O)O)cc2C1=O	rRNA inh HTS -21.2
COc1ccc2c3c(n(C)c2c1)[C@@H](CO)N(CC1CC1)CC31CCN(C(=O)c2ccccc2)CC1	none (no result: NSD2 HMT inh, RAD52 inh, AF4-AF9 inh, Casp6 inh)
CCN(CC)c1ccc(C(NC(=O)C(C)C)c2ccc3cccnc3c2O)cc1 (centres undefined)	AF4-AF9 inh 29 (no result: Casp6 inh)
NC(=O)Cn1cc(C(=O)C(=O)N2CCOCC2)c2ccccc21	Casp6 inh 45
COc1ccc(NC(=O)CN2CCCC2)cc1	none
O=C(C[C@@H]1C=C[C@H](NC(=O)CN2CCOCC2)[C@@H](CO)O1)NC1CCCCC1	none (no result: NSD2 HMT inh)
CN(CC(=O)Nc1cccc(F)c1)CC(=O)Nc1ccccc1-c1ccccc1	none
O=C(c1ccco1)c1coc2c1cc(O)c1ccccc12	Casp6 inh 47 (no result: rRNA inh HTS)
O=C(CSc1n[nH]c(=O)n1C1CC1)Nc1ccc(Cl)c(Cl)c1	rRNA inh HTS -20
COc1ccccc1S(=O)(=O)N1CC[C@@H]2[C@H](CO)N(C)c3ccc(C#Cc4cccc(F)c4)cc3[C@@H]21	none (no result: NSD2 HMT inh, RAD52 inh, AF4-AF9 inh, Casp6 inh)
Cc1cc(C)c2nc(NNC(=O)c3cc(=O)c4ccccc4o3)sc2c1	rRNA inh HTS -27 (no result: NSD2 HMT inh)
Cc1noc(C)c1S(=O)(=O)N(C)C[C@@H]1OCCCC[C@H](C)Oc2ccc(NS(=O)(=O)c3cccs3)cc2C(=O)N([C@@H](C)CO)C[C@H]1C	RAD52 inh 64.4 (no result: NSD2 HMT inh)
CCc1ccc(S(=O)(=O)/N=C2\C=C(NS(=O)(=O)c3ccccc3)C(=O)c3ccccc32)cc1	NSD2 HMT inh 128, Casp6 inh 49
CC(NS(=O)(=O)OCC(Cl)(Cl)Cl)c1ccc(Br)cc1 (centres undefined)	rRNA inh HTS -23 (no result: NSD2 HMT inh)
Cc1cc(=O)oc2cc(OC(C)C(=O)O)c(Cl)cc12 (centres undefined)	none (no result: rRNA inh HTS, RAD52 inh, AF4-AF9 inh, Casp6 inh)
CC(C)C1C(c2ccccc2)N(C)C(c2ccccc2)CC1(O)c1ccccc1 (centres undefined)	rRNA inh HTS -30
O=C1/C(=C\c2cccc(O)c2)SC(=S)N1Cc1ccccc1	rRNA inh HTS -20
CC(C)NC(=O)N1C2CN(Cc3ccc(F)cc3)CC1C2c1ccc(Br)cc1 (centres undefined)	none (no result: NSD2 HMT inh, RAD52 inh, AF4-AF9 inh, Casp6 inh)
CCOc1ccc(C(=O)Nc2cccc(C(=O)Nc3cc(C)ccn3)c2)cc1	none (no result: rRNA inh HTS, RAD52 inh, AF4-AF9 inh, Casp6 inh)
CCCCCc1ccc(OCCCC[n+]2ccccc2)c(CCCCC)c1	none (no result: rRNA inh HTS, RAD52 inh, AF4-AF9 inh, Casp6 inh)
COc1ccc(NC(=O)Nc2ccc3c(c2)C(=O)N([C@H](C)CO)C[C@@H](C)[C@H](CN(C)C(=O)C2CCCCC2)OCCCC[C@H](C)O3)cc1	none (no result: NSD2 HMT inh)
Cc1ccc2c(c1)Sc1c(ccc3ccccc13)N2	rRNA inh HTS -27
CCCN1CCc2c(sc(NC(=O)c3ccc(S(=O)(=O)N4CCN(C(=O)OCC)CC4)cc3)c2C(N)=O)C1	none (no result: rRNA inh HTS, NSD2 HMT inh)
Cc1csc(N/N=C/c2ccccn2)n1	rRNA inh HTS -32
COC(=O)c1sc(C(F)(F)F)c(-c2ccccc2)c1S(=O)(=O)N1CCOCC1	none (no result: rRNA inh HTS)
N#Cc1cc2c(nc1SCc1ccccc1)CCCCC2	none (no result: rRNA inh HTS, RAD52 inh, AF4-AF9 inh, Casp6 inh)
CN(CC(=O)Nc1ccccc1C(F)(F)F)Cc1c(O)ccc2ccccc12	rRNA inh HTS -27
COc1ccc(CN(C)C(=O)COC(=O)c2c(-c3ccccc3Cl)noc2C)cc1	rRNA inh HTS -27.4 (no result: Casp6 inh)
COc1ccc(C[C@H]2CCc3cnnn3COC[C@H](c3ccccc3)NC2=O)cc1	none (no result: NSD2 HMT inh)
COc1ccc(C#Cc2ccc([C@H]3[C@@H](CO)N4CCCCN(Cc5ccccc5F)C[C@H]34)cc2)cc1	AF4-AF9 inh 29.1 (no result: NSD2 HMT inh)
Cc1ccc(-n2c(C)cc(/C=N/NC(=O)CC3(C)OCCO3)c2C)c(C)c1	none (no result: rRNA inh HTS, RAD52 inh, AF4-AF9 inh, Casp6 inh)
CCOc1ccc(C(=O)c2cc([N+](=O)[O-])ccc2N2CCOCC2)cc1	none (no result: NSD2 HMT inh)
O=C(O)CCCCN1C(=O)/C(=C\c2ccc(OCc3ccccc3)c(OCc3ccccc3)c2)SC1=S	Casp6 inh 72
O=c1oc(-c2cc3ccccc3o2)nc2sc3c(c12)CCCC3	rRNA inh HTS -22.8
O=C1OC(Nc2cc(Br)cc3cccnc23)c2ccccc21 (centres undefined)	NSD2 HMT inh 104, Casp6 inh 40
CNC(=S)N1CCc2cc(OC)c(OC)cc2C1COc1ccc(F)cc1 (centres undefined)	none
COc1ccccc1NC(=O)CSc1sc2c(O)cc(=O)[nH]c2c1C#N	none (no result: NSD2 HMT inh)
C[C@@H]1CCCCO[C@H](CN(C)Cc2ccc(C(=O)O)cc2)[C@@H](C)CN([C@H](C)CO)C(=O)c2cc(NC(=O)Cc3ccccc3)ccc2O1	none (no result: NSD2 HMT inh)
CC(C)NC(=O)N(C)C[C@H]1Oc2ncc(C#CCc3ccccc3)cc2C(=O)N([C@H](C)CO)C[C@H]1C	none (no result: NSD2 HMT inh)
CCOC(=O)CC1C(=O)NCCN1S(=O)(=O)c1cccc(C(F)(F)F)c1 (centres undefined)	Casp6 inh 42
Cc1cc(SCC(=O)c2ccc(O)c(O)c2)n2nc(C)c(-c3ccccc3)c2n1	AF4-AF9 inh inconclusive, Casp6 inh 39
O=C(O)c1cc(/C=C/c2ccc(N3CCOCC3)cc2)nc2ccccc12	rRNA inh HTS -25.0

Bioassay records (PubChem)
